# Compounds with a hit are over-represented: about 6.6% of the library has one in this group of screens.
# BoNT F protease = BoNT/F light chain protease inhibitors, primary screen, biochemical, flow cytometry, MLPCN library; hit rate 0.22% among 360,000; Multiplex microsphere protease cleavage assay; AID 588497, 2011; Botulinum neurotoxin type F light chain protease (Clostridium botulinum); inhibition, % at 10 µM; in the data active = inhibition above about 35%, passing the limit was not always enough
# FBA Mtb inh = Mtb FBA enzyme inhibitors, primary screen, biochemical, fluorescence, strain H37Rv; Fructose-bisphosphate aldolase (Mycobacterium tuberculosis (strain ATCC 25618 / H37Rv)), …; purified M. tuberculosis FBA, fluorescence read-out; inhibition, % at 1 µM; hit rate 2.3% among 360,000; AID 588726, 2011; in the data active = inhibition above about 27%
# GDH-TPI counter-1 = GDH-TPI coupling enzyme inhibitors, primary screen, artefact control for M. tuberculosis FBA inhibitor project, biochemical, absorbance, full deck | AID 588335, 2011 | inhibition, % at 4.8 µM | GDH-TPI coupled enzyme counterscreen, NADH absorbance | hit rate 1.2% among 360,000; in the data active = inhibition above about 30%
# BoNT-A LC inh2 = BoNT/A light chain protease inhibitors, primary screen, biochemical, flow cytometry, MLPCN library | Botulinum neurotoxin type A light chain protease (Clostridium botulinum A str. ATCC 3502) | multiplex microsphere protease substrate cleavage | inhibition, % at 10 µM | hit rate 0.17% among 360,000 | AID 588499, 2011
# Anthrax LF prot = Bacillus anthracis LF protease inhibitors, primary screen, biochemical, multiplex microsphere, MLPCN library. Lethal factor (Bacillus anthracis), P15917. multiplex microsphere protease cleavage assay. inhibition, % at 10 µM. hit rate 0.12% among 360,000. AID 588501, 2011
# Target sequence (P15917 whole entry, looked up): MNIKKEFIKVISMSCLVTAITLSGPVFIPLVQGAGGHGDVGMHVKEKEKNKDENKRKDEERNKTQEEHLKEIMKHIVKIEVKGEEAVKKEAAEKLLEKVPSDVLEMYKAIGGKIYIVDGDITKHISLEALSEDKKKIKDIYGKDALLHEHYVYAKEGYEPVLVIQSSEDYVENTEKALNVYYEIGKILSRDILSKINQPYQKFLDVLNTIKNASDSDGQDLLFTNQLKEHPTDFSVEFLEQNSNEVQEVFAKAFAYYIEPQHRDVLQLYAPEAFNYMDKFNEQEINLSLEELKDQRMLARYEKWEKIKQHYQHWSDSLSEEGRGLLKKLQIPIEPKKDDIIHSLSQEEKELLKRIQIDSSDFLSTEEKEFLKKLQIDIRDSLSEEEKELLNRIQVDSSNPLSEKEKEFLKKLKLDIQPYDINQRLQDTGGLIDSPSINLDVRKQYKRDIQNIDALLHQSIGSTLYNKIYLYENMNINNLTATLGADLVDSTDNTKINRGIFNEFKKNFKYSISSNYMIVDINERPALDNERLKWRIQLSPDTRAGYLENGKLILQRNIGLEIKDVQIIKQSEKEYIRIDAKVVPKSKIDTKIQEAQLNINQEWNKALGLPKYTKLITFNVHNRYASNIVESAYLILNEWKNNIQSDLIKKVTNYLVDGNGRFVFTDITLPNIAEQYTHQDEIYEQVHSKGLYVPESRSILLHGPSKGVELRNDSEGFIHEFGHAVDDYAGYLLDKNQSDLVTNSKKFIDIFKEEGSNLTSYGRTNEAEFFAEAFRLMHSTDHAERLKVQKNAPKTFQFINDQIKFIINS
# Autofluor counter = compound fluorescence in toxin protease inhibitor counterscreen. compound autofluorescence counterscreen, microsphere flow cytometry; active compounds read high. fluorescence intensity (concentration not given with the values). hit rate 3.1% among 360,000; in the data active = fluorescence intensity above about 16000
# Mtb FBA confirm = M. tuberculosis aldolase blockers, biochemical, fluorescence, strain H37Rv, confirmation. shares compounds with FBA Mtb inh. purified M. tuberculosis FBA, fluorescence read-out. inhibition, % at 1 µM. hit rate 78% among 5,600; in the data active = inhibition above about 27%
# GDH-TPI counter-2 = GDH-TPI coupling enzyme inhibitors, artefact control for M. tuberculosis FBA inhibitor project, biochemical, fluorescence, high throughput | shares compounds with FBA Mtb inh | GDH-TPI coupled enzyme counterscreen | inhibition, % at 1 µM | hit rate 81% among 5,600 | AID 652141, 2013; in the data active = inhibition above about 10%
# A number is an active result; – = inactive; · = not tested or not shown; + = active, no number. Cut-off read from the data, not from the text of the source, unless noted: active = inhibition above about 30%; inconclusive = no clear call, values can overlap the other calls; inactive = below that.
SMILES,BoNT F protease,FBA Mtb inh,GDH-TPI counter-1,BoNT-A LC inh2,Anthrax LF prot,Autofluor counter,Mtb FBA confirm,GDH-TPI counter-2
Cc1cc(OCC(=O)NCc2cccnc2)c2c(C)cc(=O)oc2c1,–,68,–,–,–,–,–,–
O=C(Cn1c2ccccc2c(=O)c2ccccc21)Nc1cccc(F)c1,–,90,–,–,–,–,100,71
COc1cccc(-c2ccc(C#N)c(=O)[nH]2)c1,–,111,–,–,–,–,+,+
COc1ccc2cc(C(N)=O)c(=Nc3ccc(C)cc3)oc2c1,–,35,–,–,–,–,·,+
COc1cc(C2Nc3ccccc3C(=O)N2c2ccccc2)c(Br)cc1OCC(=O)O (configuration not stated),–,–,–,–,–,–,·,·
CC(NC(=O)c1ccc(N)cc1)c1ccccc1 (configuration not stated),–,–,–,–,–,–,·,·
CC(C)n1cnc2c(Nc3cccc(Cl)c3)nc(NCCCO)nc21,–,33.5,–,–,–,–,130.3,98.0
CC(C)Cn1c(/C=C/c2ccccc2)nc2ccccc21,–,78,39,–,–,–,92,67
